Measured values published in PubChem BioAssay (NCATS).
Results filed as inconclusive are left out. Calls of active or inactive are those of the source. Unless noted, calls come from the whole dose curve; as a rule, active = well fitted curve in the direction sought with a large enough effect; inconclusive = small, poorly fitted or top-dose-only effect, or another doubt; inactive = no such curve, though single readings can be large; an effect the other way counts as inactive or inconclusive.

How the values were obtained:
[1] = biological target: Nuclear receptor subfamily 1 group I member 3 (Homo sapiens) (UniProt Q14994); test: Primary qHTS for antagonist of constitutive androstane receptor (CAR) against the NCATS DSHEA and TCM libraries (AID 1794836); note: potency is the fitted concentration of half-maximal effect
Nuclear receptor subfamily 1 group I member 3 (Homo sapiens), sequence (Q14994 whole entry, looked up): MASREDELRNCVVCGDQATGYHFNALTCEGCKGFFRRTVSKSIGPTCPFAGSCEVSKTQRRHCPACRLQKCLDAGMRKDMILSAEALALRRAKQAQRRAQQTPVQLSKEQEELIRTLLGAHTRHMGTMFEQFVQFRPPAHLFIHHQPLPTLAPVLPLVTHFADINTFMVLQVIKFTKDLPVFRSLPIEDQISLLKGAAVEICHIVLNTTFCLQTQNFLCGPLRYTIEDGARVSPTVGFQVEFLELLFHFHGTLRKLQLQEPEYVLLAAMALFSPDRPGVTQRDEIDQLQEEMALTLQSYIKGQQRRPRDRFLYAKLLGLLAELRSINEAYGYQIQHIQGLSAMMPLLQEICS
Summary of the method: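 Antagonist mode: CAR reporter luminescence (ONE-Glo) in HepG2-CYP2B6-hCAR cells stimulated with 48 uM CITCO (final) over 24 h at 37 C, compounds titrated; viability read first by CellTiter-Fluor fluorescence.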

[2] = Viability counterscreen for agonist of constitutive androstane receptor (CAR) against the NCATS DSHEA and TCM libraries (AID 1794838); note: 0% is about no effect
Summary of the method: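 HepG2-CYP2B6-hCAR cells (2,500/well) attached 5 h, then got compounds plus 0.75 uM PK11195 final. After 24 h at 37C, viability read by CellTiter-Fluor fluorescence (Ex/Em 405/540 nm).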

[3] = biological target: Nuclear receptor subfamily 1 group I member 3 (Homo sapiens) (UniProt Q14994); test: Primary qHTS for agonist of constitutive androstane receptor (CAR) against the NCATS DSHEA and TCM libraries (AID 1794839); details: Potency: CAR antagonist co-added at 0.75 µM unless noted;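 note: HepG2 cells expressing human CAR with a CYP2B6 reporter plus PK11195 antagonist; 0% is about no effect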
Summary of the method: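 HepG2-CYP2B6-hCAR cells (2,500/well) were attached for 5 h, then treated for 24 h at 37 °C with compounds plus 0.75 µM PK11195. Luciferase luminescence (ONE-Glo) was read, with CellTiter-Fluor viability (Ex/Em 405/540 nm).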

[4] = HepG2 viability counterscreen (readout 2: ATP content) against the NCATS DSHEA and TCM libraries (AID 1794840);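 note: HepG2 cells exposed to substances for about 24 h; 0% is about no effect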
Summary of the method: (§1)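 HepG2 cells (1,000 cells/well) attached ~4 h, then treated ~24 h at 37C with substances. Protease activity read by GF-AFC (25 uM final, 30 min, Ex/Em 380/510 nm); ATP content then by CellTiter-Glo luminescence.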

[5] = HepG2 viability counterscreen (readout 1: protease activity) against the NCATS DSHEA and TCM libraries (AID 1794841);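 note: cells exposed to compounds for about 24 h before the protease read; 0% is about no effect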
Summary of the method: as §1

[6] = biological target: Cytochrome P450 2D6 (Homo sapiens) (UniProt P10635); test: qHTS for inhibitors of CYP2D6 against the NCATS DSHEA and TCM libraries (AID 1919972); note: % is set by controls: 0 for no effect and ±100 for the full control effect
Cytochrome P450 2D6 (Homo sapiens), sequence (P10635 whole entry, looked up): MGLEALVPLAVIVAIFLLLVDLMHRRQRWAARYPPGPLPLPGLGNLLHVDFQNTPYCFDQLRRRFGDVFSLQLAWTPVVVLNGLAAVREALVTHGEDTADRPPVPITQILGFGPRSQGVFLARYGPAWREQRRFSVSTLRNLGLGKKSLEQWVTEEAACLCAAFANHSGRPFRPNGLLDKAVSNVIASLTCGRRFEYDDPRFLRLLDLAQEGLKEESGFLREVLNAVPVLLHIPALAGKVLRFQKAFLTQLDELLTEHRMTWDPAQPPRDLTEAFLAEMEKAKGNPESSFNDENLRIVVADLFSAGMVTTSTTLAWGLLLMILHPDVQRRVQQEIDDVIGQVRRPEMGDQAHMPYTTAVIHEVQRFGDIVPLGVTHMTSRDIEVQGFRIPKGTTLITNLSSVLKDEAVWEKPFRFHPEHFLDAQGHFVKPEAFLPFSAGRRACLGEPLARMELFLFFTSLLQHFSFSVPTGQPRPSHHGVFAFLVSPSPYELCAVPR
Summary of the method: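 qHTS, concentration–response format with most substances from 19.5 nM. CYP2D6 + pro-luciferin substrate, 15 min with compound, then 1x NADPH regen, 30–45 min RT dark. Glo detection 30 min, luminescence. Quinidine control.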

[7] = biological target: Cytochrome P450 2C19 (Homo sapiens) (UniProt P33261); test: qHTS for inhibitors of CYP2C19 against the NCATS DSHEA and TCM libraries (AID 1919974);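 note: luminescence from luciferin released by CYP2C19 oxidation of a pro-luciferin substrate; potency is the fitted concentration of half-maximal effect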
Cytochrome P450 2C19 (Homo sapiens), sequence (P33261 whole entry, looked up, canonical isoform): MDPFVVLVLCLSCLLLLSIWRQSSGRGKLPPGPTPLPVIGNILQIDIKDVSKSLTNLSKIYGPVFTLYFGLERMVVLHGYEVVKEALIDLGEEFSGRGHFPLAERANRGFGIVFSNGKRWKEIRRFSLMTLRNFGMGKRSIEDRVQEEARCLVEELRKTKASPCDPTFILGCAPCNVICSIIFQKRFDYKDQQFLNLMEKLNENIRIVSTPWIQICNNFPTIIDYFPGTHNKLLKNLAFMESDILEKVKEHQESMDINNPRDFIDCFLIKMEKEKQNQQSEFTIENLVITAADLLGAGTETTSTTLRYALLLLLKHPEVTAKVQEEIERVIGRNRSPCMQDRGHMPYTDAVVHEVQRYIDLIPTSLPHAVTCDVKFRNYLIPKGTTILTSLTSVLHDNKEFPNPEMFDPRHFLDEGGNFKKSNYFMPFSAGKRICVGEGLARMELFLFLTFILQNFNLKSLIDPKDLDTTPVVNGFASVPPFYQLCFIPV
Summary of the method: (§2)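 Isoform-specific enzyme and substrate levels; enzyme-free wells as background. Reaction: 1x NADPH regenerating system, 30-45 min, room temperature, shielded from light; luminescent detection reagent added, 30 min.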

[8] = KB-3-1 P-gp reporter qHTS against the NCATS DSHEA and TCM libraries (AID 1919975); note: 0% is about no effect
Summary of the method: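 Parental KB-3-1 human cervical adenocarcinoma cells (500 cells/well, DMEM + 10% FBS) were treated with substances for ~72 h at 37C; viability was read by CellTiter-Glo luminescence.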

[9] = KB-8-5-11 P-gp reporter qHTS against the NCATS DSHEA and TCM libraries (AID 1919977); note: 0% is about no effect
Summary of the method: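 P-gp-overexpressing KB-8-5-11 cells (500/well) were plated in colchicine-free DMEM with 10% FBS, attached ~4 h, then exposed to substance titrations for ~72 h at 37C. Viability was read by CellTiter-Glo luminescence.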

[10] = qHTS Counterscreen for compound interference against the NCATS DSHEA and TCM libraries (AID 1919978); details: firefly luciferase detection reagent interference, luminescence; note: % of control where 0% means no effect
Summary of the method: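 D-luciferin (1 uM final) or 100 mM potassium phosphate buffer alone was preincubated 15 min at RT with compounds (19.5 nM to 39.8 uM final). Luciferin detection reagent was then added and luminescence read after 30 min at RT.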

[11] = Dual reporter qHTS for agonist of Pregnane X Receptor (hPXR) against the NCATS DSHEA and TCM libraries: Fluorescence readout (AID 1920058); note: 0% is about no effect
Summary of the method: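 In this qHTS counter-read, reporter-bearing HepG2 cells in charcoal-stripped serum received substances for approximately 24 h before viability was assessed fluorometrically with CellTiter-Fluor.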

[12] = biological target: Nuclear receptor subfamily 1 group I member 2 (Homo sapiens) (UniProt O75469); test: Dual reporter qHTS for antagonist of Pregnane X Receptor (hPXR) against the NCATS DSHEA and TCM libraries: Luminescence Readout (AID 1920060); note: 0% is about no effect
Nuclear receptor subfamily 1 group I member 2 (Homo sapiens), sequence (O75469 whole entry, looked up): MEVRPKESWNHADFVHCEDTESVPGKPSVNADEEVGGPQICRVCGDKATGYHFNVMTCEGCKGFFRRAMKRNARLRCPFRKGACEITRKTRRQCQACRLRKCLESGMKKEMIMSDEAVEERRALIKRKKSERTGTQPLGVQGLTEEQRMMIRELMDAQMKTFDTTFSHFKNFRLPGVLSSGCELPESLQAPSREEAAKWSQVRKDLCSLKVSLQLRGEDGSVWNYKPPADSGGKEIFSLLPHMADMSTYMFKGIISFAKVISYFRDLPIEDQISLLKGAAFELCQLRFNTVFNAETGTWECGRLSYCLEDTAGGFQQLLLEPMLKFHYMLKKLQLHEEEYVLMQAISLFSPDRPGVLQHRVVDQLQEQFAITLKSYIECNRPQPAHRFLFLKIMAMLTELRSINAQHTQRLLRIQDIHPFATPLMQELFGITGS
Summary of the method: (§3)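 Rifampicin-stimulated (2 uM final) hPXR-luciferase HepG2 cells were treated for 24 h with DSNP/TCM substances. Viability came from CellTiter-Fluor fluorescence, reporter activity from ONE-Glo luminescence.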

[13] = Dual reporter qHTS for antagonist of Pregnane X Receptor (hPXR) against the NCATS DSHEA and TCM libraries: Fluorescence Readout (AID 1920061); note: 0% is about no effect
Summary of the method: as §3

[14] = tested on: HIV-1 nucleocapsid protein NCp7 (binding to TG oligonucleotide); test: HIV Nucleocapsid (AID 346; call rule not given here;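 note: potency is the fitted concentration of half-maximal effect; potency is for inhibitors that block NC binding and lower polarization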); details: HIV-1 NC / fluorescein-TGTGTGTG probe, fluorescence polarization
Summary of the method: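 HIV-1 NC (100 nM) binding to fluorescein-labelled ssDNA TG4xF (10 nM) in Hepes pH 7.5, 250mM NaCl, 1uM ZnCl2, TCEP and 2-mercaptoethanol; compounds pin-transferred, 1 hr room temperature, fluorescence polarization read on CCD imager.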

[15] = biological target: Lysosomal acid glucosylceramidase (Homo sapiens) (UniProt P04062); test: Glucocerebrosidase-p2 (AID 348; in the data active = potency below about 10 µM; note: potency is the fitted concentration of half-maximal effect); details: purified GBA, blue fluorogenic substrate, 40 min
Summary of the method: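 Normal human glucocerebrosidase (0.2 nM) with blue fluorogenic substrate (80 uM final) in citrate/phosphate pH 5.9 with 10mM sodium taurocholate, 0.01% tween-20; 40 min RT, NaOH/glycine stop; fluorescence Ex 365/Em 440; AC50 from a titration from 0.6 nM upwards.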

[16] = AP1 Signaling Pathway (AID 357; active = well fitted curve in either direction with a large enough effect, not every such curve was filed as active; note: % is set by controls: 0 for no effect and ±100 for the full control effect)
Summary of the method: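 AP-1-bla ME-180 cells with beta-lactamase reporter under AP-1 response element, stimulated with EC50 EGF; compounds titrated, 5 hours at 37 degrees Celsius. CCF4 read at 460/530 nm ratio; positive and negative modulators judged by AC50.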

[17] = biological target: Cytochrome P450 1A2 (Homo sapiens) (UniProt P05177); test: p450-cyp1a2 (AID 410; calls by dose curve; note: potency is the fitted concentration of half-maximal effect)
Cytochrome P450 1A2 (Homo sapiens), sequence (P05177 whole entry, looked up): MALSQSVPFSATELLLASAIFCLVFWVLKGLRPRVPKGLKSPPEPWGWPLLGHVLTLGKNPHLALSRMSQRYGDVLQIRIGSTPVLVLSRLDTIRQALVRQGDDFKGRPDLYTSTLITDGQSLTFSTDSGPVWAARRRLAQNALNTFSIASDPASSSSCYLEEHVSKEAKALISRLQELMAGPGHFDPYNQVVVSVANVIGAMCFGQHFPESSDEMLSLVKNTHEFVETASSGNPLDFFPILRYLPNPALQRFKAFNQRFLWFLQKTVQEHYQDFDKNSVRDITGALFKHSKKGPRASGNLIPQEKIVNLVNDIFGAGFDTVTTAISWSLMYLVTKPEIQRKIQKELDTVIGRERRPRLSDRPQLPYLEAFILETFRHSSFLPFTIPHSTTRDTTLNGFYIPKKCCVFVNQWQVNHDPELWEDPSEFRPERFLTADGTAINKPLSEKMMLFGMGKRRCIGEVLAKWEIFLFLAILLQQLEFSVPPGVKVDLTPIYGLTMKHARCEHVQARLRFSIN
Summary of the method: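 Read-out is luminescence from luciferin produced by CYP1A2 demethylation of Luciferin-ME (100uM, at Km). Detection reagent stopped the 60 min NADPH-dependent reaction; signals were normalized to 57 uM furafylline.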

[18] = NFAT Signaling Pathway (AID 444; active = well fitted curve in either direction with a large enough effect, not every such curve was filed as active;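 note: carbachol stimulus at about its EC50 of 1 µM final; % is set by controls: 0 for no effect and ±100 for the full control effect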); details: Jurkat NFAT-bla M1, carbachol, beta-lactamase ratio, 5 h; at 7.69 µM (top of the series)
Summary of the method: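 Read-out: CCF4 FRET ratio (460 nm/530 nm) after 1 h RT dye loading, used for %activity and AC50 from titration series. Cells: Jurkat NFAT-β-lactamase/M1 line, treated with compound plus 1 uM carbachol for 5 h, 37 °C.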

[19] = Stat Signaling Pathway (AID 446; active = well fitted curve in either direction with a large enough effect, not every such curve was filed as active;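 note: ME-180 cervical cancer cells given 40 pM IL-6 alongside compound; SIE-controlled beta-lactamase reporter measured as 460/530 nm FRET emission ratio; % is set by controls: 0 for no effect and ±100 for the full control effect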)
Summary of the method: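 Overnight-plated ME-180 cells bearing a STAT Inducible Element beta-lactamase reporter; 5 h co-exposure to compound and 40 pM IL-6; values normalized to 300 pM IL-6 and 125 nM JAK inhibitor controls.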

[20] = biological target: Glucocorticoid receptor (Homo sapiens) (UniProt P04150); test: GR-GFP Redistribution (AID 450;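 active = compounds whose dose series gives a full or clear partial fitted curve of increased nuclear translocation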; note: potency is the fitted concentration of half-maximal effect); details: U2OS GR-GFP nuclear translocation, laser cytometry, 2 h
Glucocorticoid receptor (Homo sapiens), sequence (P04150 whole entry, looked up, the tested form may be a part): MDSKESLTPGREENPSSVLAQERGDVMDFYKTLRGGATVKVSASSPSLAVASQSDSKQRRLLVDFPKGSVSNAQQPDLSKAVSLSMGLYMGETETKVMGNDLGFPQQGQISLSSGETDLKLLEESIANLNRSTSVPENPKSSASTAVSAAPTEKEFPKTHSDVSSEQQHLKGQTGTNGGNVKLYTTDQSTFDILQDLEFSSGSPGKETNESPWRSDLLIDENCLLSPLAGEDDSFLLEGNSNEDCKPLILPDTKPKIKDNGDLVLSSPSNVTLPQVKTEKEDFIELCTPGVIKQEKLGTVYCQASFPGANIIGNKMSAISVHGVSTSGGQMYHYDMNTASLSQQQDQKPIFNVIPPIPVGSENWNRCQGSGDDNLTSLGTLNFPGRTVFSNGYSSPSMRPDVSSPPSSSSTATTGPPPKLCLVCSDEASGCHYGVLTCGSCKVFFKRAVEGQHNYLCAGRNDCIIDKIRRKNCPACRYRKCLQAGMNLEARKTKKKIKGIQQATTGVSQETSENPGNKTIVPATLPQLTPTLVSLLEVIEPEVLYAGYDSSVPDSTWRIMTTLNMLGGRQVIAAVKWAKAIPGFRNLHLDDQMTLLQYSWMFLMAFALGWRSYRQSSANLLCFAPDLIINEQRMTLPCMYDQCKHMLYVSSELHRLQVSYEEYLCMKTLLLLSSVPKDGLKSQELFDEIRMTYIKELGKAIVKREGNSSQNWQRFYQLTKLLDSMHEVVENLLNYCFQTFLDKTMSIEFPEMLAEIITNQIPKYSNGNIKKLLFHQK

[21] = biological target: Glucocorticoid receptor (Homo sapiens) (UniProt P04150); test: GR-EFC Redistribution (AID 451; calls by dose curve; note: potency is the fitted concentration of half-maximal effect); details: CHO-K1 GR-EFC translocation, beta-gal luminescence, 2 h
Summary of the method: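 Translocation of GR-ED fusion to nuclear EA restores b-gal, read by luminescence after 1 h room-temperature detection. Engineered CHO-K1 biosensor cells, 1,000/well, exposed 2 h at 37 C to titrations up to 46 uM final.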

[22] = biological target: Mitogen-activated protein kinase 10 (Mus musculus) (UniProt Q61831); test: JNK3 AlphaScreen Assay (AID 530; active = well fitted curve in either direction with a large enough effect, not every such curve was filed as active)
Summary of the method: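 Kinase buffer: 20 mM Tris-HCl pH 7.6, 10 mM MgCl2, 1 mM DTT, 0.1 mM Na3VO4, 0.01% Tween-20; ATP 10 uM. Substrate biotin-GST-cJun(1-79), enzyme from activated HepG2 lysates. Detection by Ser73 phospho-antibody AlphaScreen.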

[23] = biological target: 3',5'-cyclic-AMP phosphodiesterase 4B (Homo sapiens) (UniProt Q07343); test: qHTS Assay for Inhibitors of PDE-IV (AID 607; active = well fitted activation curve with a large enough effect in the main read-out, with a control signal flat, not every such curve was filed as active; note: % of control where 0% means no effect)
3',5'-cyclic-AMP phosphodiesterase 4B (Homo sapiens), sequence (Q07343 whole entry, looked up): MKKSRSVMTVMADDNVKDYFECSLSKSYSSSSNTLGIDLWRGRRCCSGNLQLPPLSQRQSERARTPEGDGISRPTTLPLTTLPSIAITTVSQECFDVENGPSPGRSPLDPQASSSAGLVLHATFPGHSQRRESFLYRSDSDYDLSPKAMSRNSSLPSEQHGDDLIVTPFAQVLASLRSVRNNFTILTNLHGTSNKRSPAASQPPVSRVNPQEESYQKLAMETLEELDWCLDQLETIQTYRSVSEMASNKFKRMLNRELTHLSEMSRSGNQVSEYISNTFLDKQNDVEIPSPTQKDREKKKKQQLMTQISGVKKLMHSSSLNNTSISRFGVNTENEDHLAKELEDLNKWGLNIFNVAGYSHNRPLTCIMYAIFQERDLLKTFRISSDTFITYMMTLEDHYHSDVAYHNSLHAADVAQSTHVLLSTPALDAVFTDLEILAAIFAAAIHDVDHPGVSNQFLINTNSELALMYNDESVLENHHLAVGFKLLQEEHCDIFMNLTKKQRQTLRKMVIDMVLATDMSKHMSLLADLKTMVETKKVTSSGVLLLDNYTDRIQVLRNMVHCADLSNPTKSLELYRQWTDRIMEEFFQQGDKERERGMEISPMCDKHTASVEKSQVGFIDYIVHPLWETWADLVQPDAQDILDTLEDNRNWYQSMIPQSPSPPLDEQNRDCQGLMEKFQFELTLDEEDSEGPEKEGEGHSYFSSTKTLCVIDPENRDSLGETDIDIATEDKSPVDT
Summary of the method: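 Live HEK293 cells with a modified cyclic nucleotide-gated (CNG) channel report intracellular cAMP via membrane-potential dye fluorescence (ex 535/em 590 nm). Endogenous PDE-IV was targeted. Compounds were tested at up to 22.9 uM final; RO 20-1724 100 uM served as control.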

[24] = biological target: Cytochrome P450 3A4 (Homo sapiens) (UniProt P08684); test: qHTS Assay for Inhibitors and Substrates of Cytochrome P450 3A4 (AID 884); note: potency is the fitted concentration of half-maximal effect; nearly all actives have a fitted effect of over 50% in size
Cytochrome P450 3A4 (Homo sapiens), sequence (P08684 whole entry, looked up): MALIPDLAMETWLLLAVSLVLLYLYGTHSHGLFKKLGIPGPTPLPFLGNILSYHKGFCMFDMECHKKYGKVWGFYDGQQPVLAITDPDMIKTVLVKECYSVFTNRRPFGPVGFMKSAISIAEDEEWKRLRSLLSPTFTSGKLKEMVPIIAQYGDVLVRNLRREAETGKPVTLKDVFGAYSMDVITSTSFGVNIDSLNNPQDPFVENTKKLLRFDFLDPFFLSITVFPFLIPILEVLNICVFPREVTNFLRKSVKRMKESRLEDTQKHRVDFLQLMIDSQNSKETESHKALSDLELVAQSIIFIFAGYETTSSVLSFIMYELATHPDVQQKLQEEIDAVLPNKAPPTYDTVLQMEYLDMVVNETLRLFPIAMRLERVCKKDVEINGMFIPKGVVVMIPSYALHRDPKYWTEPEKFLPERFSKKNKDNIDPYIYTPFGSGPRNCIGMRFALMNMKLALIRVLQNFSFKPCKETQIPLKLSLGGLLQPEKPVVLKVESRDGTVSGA
Summary of the method: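 Luminescent readout of luciferin produced by CYP3A4 (20 nM) dealkylation of Luciferin-PPXE, 25 uM (its KM). NADPH-driven reaction ran 60 min at RT after 10 min compound preincubation; data scaled to 57 uM ketoconazole as 100% inhibition.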

[25] = biological target: Cytochrome P450 3A4 (Homo sapiens) (UniProt P08684); test: qHTS Assay for Activators of Cytochrome P450 3A4 (AID 885); note: nearly all actives have a fitted effect of over 65% in size
Summary of the method: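 Using 20nM recombinant human CYP3A4 in potassium phosphate (200mM), substrate Luciferin-PPXE at 25uM, luminescent luciferin detection followed a 60-min RT NADPH reaction; data scaled to 57 uM ketoconazole.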

[26] = biological target: Cytochrome P450 2D6 (Homo sapiens) (UniProt P10635); test: qHTS Assay for Inhibitors and Substrates of Cytochrome P450 2D6 (AID 891); note: potency is the fitted concentration of half-maximal effect; nearly all actives have a fitted effect of over 60% in size
Summary of the method: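 Luminescent read-out of luciferin formed by 5 nM human CYP2D6 demethylating 30 uM Luciferin-ME EGE (Km level) over 60 min at room temperature after NADPH regeneration addition. Data normalized to full inhibition by 1.43 uM quinidine.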

[27] = biological target: Cytochrome P450 2C19 (Homo sapiens) (UniProt P33261); test: qHTS Assay for Inhibitors and Substrates of Cytochrome P450 2C19 (AID 899); note: potency is the fitted concentration of half-maximal effect; nearly all actives have a fitted effect of over 60% in size
Summary of the method: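 5nM enzyme + 10uM Luciferin-H EGE (=KM), 50mM KPO4; cpd pin-transferred, 10 min 37C; NADPH regen, 60 min 37C; stopped w/ luciferin detection reagent, 20 min; luminescence. Normalized to 57uM ketoconazole (AC100).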

[28] = biological target: Dual specificity protein kinase CLK4 (Homo sapiens) (UniProt Q9HAZ1); test: qHTS Assay for Inhibitors of CDC-like Kinase 4 (Kinase-Glo Assay) (AID 1770); note: % is set by controls: 0 for no effect and ±100 for the full control effect; nearly all actives have a fitted effect of over 65% in size
Dual specificity protein kinase CLK4 (Homo sapiens), sequence (Q9HAZ1 whole entry, looked up): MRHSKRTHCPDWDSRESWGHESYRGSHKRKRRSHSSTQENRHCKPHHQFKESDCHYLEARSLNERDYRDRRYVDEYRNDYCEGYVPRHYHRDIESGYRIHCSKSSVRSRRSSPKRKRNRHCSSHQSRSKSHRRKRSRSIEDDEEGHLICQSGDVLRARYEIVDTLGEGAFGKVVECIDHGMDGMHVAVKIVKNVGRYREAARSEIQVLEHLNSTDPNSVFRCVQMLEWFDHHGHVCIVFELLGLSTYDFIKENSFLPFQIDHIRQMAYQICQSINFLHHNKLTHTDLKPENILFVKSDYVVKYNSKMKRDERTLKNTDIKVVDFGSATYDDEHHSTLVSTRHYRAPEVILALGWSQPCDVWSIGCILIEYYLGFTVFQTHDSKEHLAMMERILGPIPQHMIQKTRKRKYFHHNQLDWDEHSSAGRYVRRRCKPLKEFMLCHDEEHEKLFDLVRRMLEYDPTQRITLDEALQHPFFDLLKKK
Summary of the method: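 Recombinant human Clk4 (25 nM) phosphorylated RS repeat peptide (100 uM) with 1 uM ATP in Tris pH 7.5/MgCl2/EGTA/DTT/Triton buffer for 4.5 h at room temperature. Residual ATP was quantified by Kinase-Glo luciferase luminescence.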

[29] = biological target: Dual specificity protein kinase CLK4 (Homo sapiens) (UniProt Q9HAZ1); test: qHTS Assay for Inhibitors of CDC-like Kinase 4 (ADP-FP Assay) (AID 1795); note: % is set by controls: 0 for no effect and ±100 for the full control effect; nearly all actives have a fitted effect of over 60% in size
Summary of the method: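 Recombinant human Clk4 (6.25 nM) phosphorylated RS repeat peptide (100 uM) with 1 uM ATP in Tris pH 7.5/MgCl2/EGTA/DTT/Triton buffer for one hour. ADP was quantified by Transcreener competitive fluorescence polarization against an ADP calibration curve.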

[30] = biological target: Ubiquitin carboxyl-terminal hydrolase 1 (Homo sapiens) (UniProt O94782); test: Inhibitors of USP1/UAF1: Pilot qHTS (AID 504865);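 note: rhodamine fluorescence freed from ubiquitin-rhodamine substrate followed over time; top concentration of the series differs between compounds; % is set by controls: 0 for no effect and ±100 for the full control effect; nearly all actives have a fitted effect of over 35% in size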
Summary of the method: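 USP1/UAF1 complex (1nM) preincubated with compound 15 min at room temperature, then Ub-Rho substrate (150nM final) added. Fluorescence read kinetically at 480/540 nm, 6 reads every 60 seconds. Buffer: 50mM HEPES pH 7.8, 0.5mM EDTA, 0.1 mg/ml BSA, 1mM TCEP, 0.01% Tween-20.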

[31] = biological target: Cytochrome P450 2C9 (Homo sapiens) (UniProt P11712); test: qHTS for inhibitors of CYP2C9 against the NCATS DSHEA and TCM libraries (AID 1919973)
Summary of the method: as §2

CC[C@@H]1CN2CC[C@]3(C(=O)Nc4ccccc43)[C@@H]2C[C@@H]1/C(=C\OC)C(=O)OC
active: Potency [1] 3.98 µM | Potency [7] 11.2 µM
inactive: outcome [2] | Potency [3] | outcome [4] | outcome [5] | Potency [6] | outcome [8] | Potency [9] | max response [10] -3.13% | outcome [11] | outcome [12] | outcome [13]

Clc1ccccc1-c1cncnc1NCCc1cnc[nH]1
active: Potency [17] 1.58 µM | Potency [24] 0.501 µM | Potency [26] 3.98 µM | Potency [27] 0.0126 µM
inactive: Potency [14] > 20 µM | Potency [15] > 11.4 µM | outcome [16] | activity change, negative = inhibition [18] -21.6% | outcome [19] | Potency [20] > 46 µM | Potency [21] > 46 µM | outcome [22] | Potency [23] | Potency [25] | outcome [28] | outcome [29] | Potency [30]

C=C[C@H]1CN2CC[C@@]3(C(=O)Nc4ccccc43)[C@@H]2C[C@@H]1/C(=C\OC)C(=O)OC
inactive: outcome [2] | Potency [3] | outcome [4] | outcome [5] | Potency [6] | Potency [31] | outcome [8] | Potency [9] | max response [10] -1.45% | outcome [11] | outcome [12] | outcome [13]
active: Potency [1] 3.98 µM
